In the library only some 3.6% were active in any assay of this set; here they are far more common.
Autofluor counter = counter-screen for toxin protease inhibitors: compound fluorescence | compound autofluorescence counterscreen, microsphere flow cytometry; stronger effect = higher value | fluorescence intensity (test concentration not listed) | 3.1% of 360,000 active; in the data active = fluorescence intensity above about 16000; inconclusive = no clear call, values can overlap the other calls
BoNT A protease = BoNT A light chain protease inhibition; 0.17% of 360,000 active; multiplex microsphere protease substrate cleavage, flow cytometry; inhibition, % at 10 µM; note: plate controls were buffer without enzyme for full effect and enzyme alone for no effect
MazF activator = increases E. coli MazEF RNase cleavage of RNA; P0AE70; activation, % at 20 µM; FAM/BHQ RNA-DNA oligo cleavage fluorescence, 5 h; 0.32% of 350,000 active; in the data active = activation above about 50%
Target sequence (P0AE70 whole entry, looked up): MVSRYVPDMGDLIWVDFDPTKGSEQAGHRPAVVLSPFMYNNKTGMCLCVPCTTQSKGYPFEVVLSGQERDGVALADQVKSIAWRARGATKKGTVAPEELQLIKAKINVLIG
BoNT F protease = inhibitors of Botulinum neurotoxin F light chain protease; AID 588497; inhibition, % at 10 µM; 0.22% of 360,000 active; Multiplex microsphere protease cleavage assay, flow cytometry; in the data active = inhibition above about 35%, passing the limit was not always enough; inconclusive = no clear call, values can overlap the other calls; note: plate controls were buffer without enzyme for full effect and enzyme alone for no effect
Anthrax LF prot = anthrax lethal factor protease inhibition | AID 588501 | multiplex microsphere protease cleavage assay, LF | P15917 | 0.12% of 360,000 active | inhibition, % at 10 µM; note: plate controls were buffer without enzyme for full effect and enzyme alone for no effect
Numbers without * were called inactive; ? = inconclusive; · = no result shown. Cut-off read from the data, not from the text of the source, unless noted: active = inhibition above about 30%; inconclusive = no clear call, values can overlap the other calls; inactive = below that.

SMILES	Autofluor counter	BoNT A protease	MazF activator	BoNT F protease	Anthrax LF prot
CCn1cc(C(=O)N2CCCC(C(=O)c3cccc(C(F)(F)F)c3)C2)cn1 (centres undefined)	3894	0	5	-10	2
Cc1ccc(S(=O)(=O)N2CCCCC2)c2nsnc12	4023	-2	8	-22	-2
COC(=O)c1ccc(NC(=O)COc2ccc(S(=O)(=O)N3CCCCC3)cc2)cc1	23051*	2	-6	2	2
CCCN1C=CC(=C2C(=O)c3ccccc3C2=O)C=C1	15675	2	2	-1	-1
Cc1ccc(N(C(=O)c2snc(C(N)=O)c2N)C(C(=O)NCCC(C)C)c2ccco2)cc1 (centres undefined)	4285	0	-3	-3	-3
CC1CCN(S(=O)(=O)c2ccc(NC(=O)CCN3C(=O)c4ccccc4C3=O)cc2)CC1	19423*	2	2	0	-5
O=C(NCc1cccs1)c1cccnc1C(=O)O	17016*	?	5	-3	-7
COc1ccc(/C=C2\CCCC(C(=O)C(F)(F)F)=C2O)cc1	3731	-1	475*	-10	-2
CCOc1ccccc1C(=O)N1CCN(c2cccc(Cl)c2)CC1	20455*	1	-7	-2	-1
COCCC(=O)NC1CCCc2c1cnn2-c1cccc(C)c1C (centres undefined)	4145	-1	-1	18	-6
O=C1C(c2ccc(F)cc2)N(Cc2ccc3c(c2)OCO3)C(=O)CN1C1CCCC1 (centres undefined)	25677*	-10	2	-14	-1
CCOc1ccc(NS(=O)(=O)c2ccc(C(=O)NCC(c3ccc(OC)cc3)N3CCOCC3)cc2)cc1 (centres undefined)	?	-2	0	7	2
Cc1ccccc1C(=O)NCCNc1ccc([N+](=O)[O-])cc1	4236	0	6	-3	-6
Cc1cccc(NC(=O)c2nc[nH]c2C(=O)Nc2cc(Br)ccc2F)c1	2860	0	-50	-4	1
CCOc1ccc(-c2noc(CCC(N)=O)n2)cc1OCC	21943*	-3	2	-4	-2
Cn1c(=O)cc(OCCCC(=O)Nc2cccnc2)c2ccccc21	23694*	-2	-10	-2	-2
CCC(=O)N(C)/C=C1\Sc2ccccc2C1=O	2550	0	-14	2	1
Cc1c(NC(=O)COC(=O)c2cc(-c3cccc4ccccc34)nc3ccccc23)c(=O)n(-c2ccccc2)n1C	2212	2	62*	5	-1
COc1cccc(NC(=O)CN(C)C(=O)c2cc3c(s2)CCC3)c1	·	·	1	·	·
Cn1cc(Br)c(C(=O)NC2C3CC4CC(C3)CC2C4)n1 (centres undefined)	20443*	?	-7	-3	-1
O=C(C1CCC(=O)N1C1CCCC1)N1CCC2(CC1)OCCO2 (centres undefined)	20240*	0	-4	1	-5
Cc1ccc(-c2ccc(CCC(=O)O)n2CC2CCCO2)cc1 (centres undefined)	22736*	?	-4	-4	1
COc1ccc(CNc2nc3c(c(=O)n(Cc4ccc(Br)cc4)c(=O)n3C)n2C)cc1	20995*	-2	3	-6	-5
Cc1ccc2occ(/C=N/NC(=O)c3ccc(Cl)cc3)c(=O)c2c1	6479	-1	-9	-1	2
O=C(/C=C/c1ccc(-c2ccccc2)o1)c1ccccc1	2583	63*	-22	14	31*
SMILES	Autofluor counter	BoNT A protease	MazF activator	BoNT F protease	Anthrax LF prot
OCCNc1nc(Nc2ccccc2Oc2ccccc2)nc(N2CCCC2)n1	3985	0	6	0	2
C(=C\CSc1ncn[nH]1)/CSc1ncn[nH]1	20380*	4	1	8	-1
Cc1nn(C)cc1CN(C)C(=O)c1cc2nc(-c3ccco3)cc(C(F)(F)F)n2n1	2869	0	4	-8	1
CCN1CCN(CC(=O)c2c(C)n(C)c3ccc(OC)cc23)CC1	?	1	-9	3	4
CC(C)(C)n1ncc2c(=O)n(CC(=O)N3CCc4ccccc43)cnc21	3262	0	-5	-6	2
CCCn1cc(C(CC(=O)O)C(=O)O)c2ccccc21 (centres undefined)	24400*	-1	-4	-2	0
O=C1CN(C(=O)NCCC(=O)NC2CCCCC2)c2ccccc2N1	5726	0	6	-1	2
OCC(CO)c1cnnc2ccccc12	4605	-1	-2	-2	2
CCn1cc(C(=O)Nc2ccccc2C(=O)OC)cn1	3528	3	-1	?	2
CN(C)S(=O)(=O)NCCNC(=O)c1cc(OCC(F)(F)F)ccc1OCC(F)(F)F	2622	0	-9	0	1
Cc1ccc2nc3sc(C(=O)Nc4c(C)[nH]c(=O)[nH]c4=O)c(N)c3cc2c1	8886	10	12	7	3
CCCNC(=O)Cn1c(=O)/c(=C/c2ccc(-c3ccc([N+](=O)[O-])cc3)o2)s/c1=C\C(=O)C(C)(C)C	6201	32*	-9	22	33*
CCCCc1ccc(NC(=O)CSc2nc(=O)n(CCCN3CCOCC3)c3c2CCC3)cc1	?	?	-6	?	?
Cc1cc(C)c2c(N)c(C(=O)c3ccc(Cl)cc3)sc2n1	2536	0	11	3	0
CCCc1nc2oc3c(OC)ncnc3c2c2c1COC(C)(C)C2	19420*	0	3	-4	2
CCN(CCCNc1cc2c(c(N)c1S(=O)(=O)O)C(=O)c1ccccc1C2=O)c1ccccc1	3447	1	-19	-50	-26
O=C(Nc1ccc2c(c1)OCCO2)c1cc(-c2ccccc2)nc2ccccc12	24974*	?	2	-15	-5
Cc1csc(SCc2nnc(-c3ccc(Cl)cc3)o2)n1	3170	1	-2	2	-3
CCOC(=O)C(C)Sc1ncc(OC)c(Sc2ccc(Cl)cc2)n1 (centres undefined)	24632*	-6	-8	-10	-2
CN(C)CCn1c2ccccc2c2nc3ccc([N+](=O)[O-])cc3cc21	3314	1	5	?	4
O=c1[nH]c(SCCc2ccccc2)nc2c1CCC2	3035	0	·	-1	-2
O=C1/C(=C\c2ccccc2)CCc2c1[nH]c1ccccc21	23509*	-1	-5	-3	-1
CN(C)Cc1c(O)ccc2cc(-c3nc4ccccc4n3C)c(=O)oc12	4382	1	7	?	12
Cc1nc(C)c(C(=O)N2CCCC(C(=O)c3cc(F)ccc3F)C2)s1 (centres undefined)	6685	-4	-6	-10	0
CC(C)c1nc2oc3c(NCC4CCCO4)ncnc3c2c2c1COC(C)(C)C2 (centres undefined)	22704*	1	10	-1	-4
Cc1ccccc1-c1csc(N)n1	4025	-1	8	1	0
COc1ccc(-c2c(NC(C)=O)n(C)c3ccccc3c2=O)cc1	16417*	?	-14	17	-14
CC(=O)Nc1ccc(NC(=O)C(C)OC(=O)c2cccc(S(=O)(=O)N3CCCC3)c2)cc1 (centres undefined)	?	2	2	-3	0

Bioassay records from PubChem.
